Test in all cases: NCI-60 one-dose screen, 48 h (100 = growth as untreated, 0 = no growth, -100 = all killed)
Holding throughout (conditions): 10 µM unless noted

Test [1] concerns DU-145 prostate.
For test [2], the system named is K-562 leukemia.
For test [3], the system named is MALME-3M melanoma.
Test [4] has as its system MDA-MB-231 breast.
For test [5], the system named is RXF 393 renal.
The test system of test [6] is SF-268 CNS.
Test [7] relates to SF-295 CNS.
Test [8] relates to SF-539 CNS.
The test system of test [9] is UACC-257 melanoma.
The subject of test [10] is M14 melanoma.
The subject of test [11] is HCT-15 colon.
Test [12] relates to HT29 colon.
The test system of test [13] is SNB-75 CNS.
The test system of test [14] is SNB-19 CNS.
The subject of test [15] is U251 CNS.
Test [16] deals with PC-3 prostate.
Test [17] has as its system SK-MEL-5 melanoma.
Test [18] relates to UACC-62 melanoma.
Test [19] concerns LOX IMVI melanoma.
The test system of test [20] is SK-MEL-28 melanoma.

The structures appear in SMILES notation. About 83,000 compounds went through this panel and 20% of them were active in at least one assay; those are over-represented in the sample as a whole.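 Assay: single dose, 48 h. Readout: percent growth (0 = no net growth; negative = cell death). Active: <10.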 Unmarked numbers belong to inactive results. Activity calls are given as the source filed them.

In the case of `COC(C(=O)[C@@H](O)[C@@H](C)O)[C@@H]1Cc2cc3cc(O[C@H]4C[C@@H](O[C@H]5C[C@@H](O)[C@H](O)C(C)O5)[C@H](O)C(C)O4)c(C)c(O)c3c(O)c2C(=O)[C@H]1O[C@H]1C[C@@H](O[C@H]2C[C@@H](O[C@H]3C[C@@H](O)[C@H](OC)C(C)O3)[C@@H](O)C(C)O2)[C@H](O)C(C)O1` (stereo not given in full), the growth in [1] is 12%; in [2], 5.99% (active); in [3] it was -30.7% (active); in test [4], 17.2%; in test [5], -55.4% (active); in [6] it was 14.2%. The growth is 8.2% (active) in test [7]; -23.6% (active) in [8]; -21.7% (active) in test [9]; -17.9% (active) in test [10]; 8.46% (active) in [11]; -13.6% (active) in test [12]. The growth in [13] was -57% (active); in [14], 12.4%; in test [15], 2.99% (active); in [16], 11.2%; in test [17] it was -36.9% (active); in test [18] it was -35.4% (active). Moreover, the growth in [19] is -8.28% (active); in test [20], -34.1% (active).
Take `OCCNCCCOc1ccc2ncnc(Nc3ccc(Oc4cccc(C(F)(F)F)c4)c(Cl)c3)c2c1`: the growth in test [1] is 16.3%; in test [2], 1.39% (active); in test [3] it was 41.1%; in test [4], -18% (active); in test [5] it was -49.3% (active); in test [6], 56%. The growth was 39.7% in test [7]; -46.3% (active) in test [8]; 54.9% in [9]; -60.3% (active) in test [10]; -23.8% (active) in test [11]; -13.3% (active) in [12]. Also, the growth in [13] was 62.4%; in [14] it was 44.9%; in test [15], 3.99% (active); in [16], 30.5%; in test [17], 48.9%; in test [18], 88.3%. Besides, the figures for the growth in test [19] and in test [20] were -98.9% (active) and 73.1%, respectively.
For the compound `Cc1cccc(Cl)c1NC(=O)c1ccc2nc(NC(=O)NCCN(C)C)sc2c1`, the growth in [1] is 104%; in [2] it was 14.7%; in [3], 70.7%; in test [4], 92.6%; in test [5], 47.5%; in [6], 93.6%. The growth is 86.7% in [7]; 79.8% in [8]; 86.1% in [9]; 90.5% in test [10]; 99.3% in test [11]; 80.1% in test [12]. In addition, the growth is 23.7% in test [13]; 105% in test [14]; 80.4% in test [15]; 62.2% in [16]; 67.3% in test [17]; 97.3% in test [18]. Further, the growth was 91.5% in [19] and 87.6% in [20].
As for `Nc1nc(=S)c2ncn(C3OC(COP(=O)(O)O)C(O)C3O)c2[nH]1` (stereo not given), the growth in test [1] was 22.6%; in [2] it was 13.7%; in [3], 39.7%; in test [4], 38.7%; in [5], 13.9%; in test [6] it was 28.2%. For the same compound, the growth in test [7] was 19.9%; in [8], 26.2%; in test [9], 36.7%; in test [10], 14.6%; in test [11] it was 9.49% (active); in [12], 7.19% (active). In addition, the growth in [13] was 47.8%; in test [14], 96.1%; in test [15], 47.3%; in test [16], 29.1%; in test [17] it was 69.5%; in [18], 14%. Further, the growth was 3.07% (active) in test [19] and 73.5% in test [20].
For the compound `O=C(Nc1nn(-c2ccc(Cl)cc2Cl)nc1-c1ccccc1)c1ccccc1`, the growth in test [1] was 131%; in test [2] it was 91.9%; in [3], 80.2%; in test [4], 98.3%; in test [5], 111%; in [6], 107%. Also, the growth in test [7] was 56.9%; in test [8] it was 121%; in test [9] it was 106%; in test [10] it was 87.1%; in test [11] it was 97.1%; in test [12], 94.1%. In addition, the growth was 85.7% in [13]; 105% in test [14]; 93.6% in test [15]; 84.3% in test [16]; 110% in test [17]; 84.9% in [18]. The growth in test [19] is 82.5%; in [20] it was 104%.
Turning to `CC(C)c1ccc(NC(=O)Nc2ccc(NC(=O)CCCC(=O)NOCc3ccccc3)cc2)cc1`, the growth in [1] was 94.3%; in test [2], 83.4%; in [3] it was 82.8%; in test [4] it was 93.9%; in test [5], 109%; in [6] it was 95.9%. In addition, the growth was 91.2% in test [7]; 75.1% in [8]; 86.5% in test [9]; 97.3% in test [10]; 99.8% in test [11]; 79.4% in [12]. Further, the growth in test [13] was 80.2%; in [14], 91.3%; in test [15], 85.6%; in test [16] it was 93.3%; in [17] it was 83.8%; in test [18], 89.2%. The growth in test [19] is 82.2%; in [20], 94.4%.
Consider `O=C(CCc1nnc(Cn2cnc3nc[nH]c3c2=O)o1)c1nc2ncccc2[nH]1`, for which the growth was 108% in [1]; 99.7% in test [2]; 97.5% in test [3]; 94.7% in test [4]; 102% in [5]; 96.1% in test [6]. Also, the growth in test [7] was 101%; in [8] it was 95%; in [9], 105%; in test [10], 96.5%; in test [11], 104%; in test [12], 92%. For the same compound, the growth in test [13] is 92.5%; in test [14] it was 94.6%; in test [15], 101%; in test [16], 105%; in test [17], 104%; in test [18], 94.3%. Further, the growth in [19] is 88.1%; in [20], 111%.

The record behind these values is PubChem BioAssay (NCI).
